# According to PubChem BioAssay AID1508600 (Functional Genomics Laboratory (NCATS/FGL), 2020):
# In all, about 53,000 sequences went through this assay and about 3,700 (7%) were called active. The full list was thinned out, with actives kept by preference. A number with no mark means an inactive call.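 How the source made its calls: active means gene knockdowns whose robust z-score for IL-1 alpha signal is at least 2 or at most -2, so actives lie on both sides; inactive means the rest.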
# Assay: Components of the Cytosolic LPS Sensing Pathway: Gene Identification via Genome-wide siRNA Screen;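 further: robust z of the log signal after scaling to non-targeting control siRNA wells of the plate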
# Settings: RAW264.7 macrophages, IL-1a HTRF, actives lie on both sides, screened at 100 nM (by protocol), cells primed 5 h with Pam3CSK4 first
# Method in brief: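 Knockdown: 100 nM siRNA, 48h, RAW264.7. Stimulation: Pam3CSK4 5 h, then LipidA via TransIT-TKO 24 h. Output: supernatant IL-1a HTRF, negative-control-normalized, log robust z-score; viability by CellTiter-Glo.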
row,Sequence,z-score
1,GCCAGUGGAUGUUCAGAAUTT against Ccdc73,0.019
2,GCCCUUACAUUUUAUACUATT against Zfp93,1.1
3,GGUUGUCUUUCUACUCGGGTT against Plpp1,1.37
4,CCUUGUGCCAAAUACUUCATT against Inava,-0.00772
5,GGCCUUUGGGACAUGUGUGTT against Olfr552,-2.05 (active)
6,GCCAGUUUUGGUAUCCCGUTT against Lpcat2,-1.2
7,GGUACAAUGUUCAUACCAATT against Rab9b,0.528
8,CCAUUGAACAGCAGAUUGGTT against Atp7a,0.81
9,CCUCUUCGGGAAAAUUCUATT against Dao,-0.083
10,CUUGUCAAGUGAUGAAAUGTT against Xlr,-0.546
11,GGAAGUAACCACAUCCUAUTT against Epn2,-0.628
12,GCUUACCAAAAGGAUAUCCTT against Zfand2b,-1.94
13,CGAAGAGAAGUUAUUUGUATT against Mrps23,1.19
14,GGAACGAGAAUCGGAGAUGTT against Mapk8ip3,2.92 (active)
15,GGAUGUUAAAAUUGCCCUGTT against Olfr911-ps1,0.896
16,GGUAAUGGGACUUGGUAGGTT against Olfr1338,-0.056
17,CCUAAGGAGACACGAAGCCTT against Cfp,-0.119
18,GGCUUACGAUGAAAAUAAATT against Lca5,-1.94
19,GCUACACCCUCUGUGAGUUTT against Csrnp2,-2.07 (active)
20,UGCCCAAGACUCAGAAGUCTT against Igf1,0.0658
21,CGCUGCUAAGAAUCAUCUATT against Ednrb,0.287
22,GGCAGAGCUCAAAAAGAAATT against Ankrd1,-1.94
23,GGACUACCUAUGGUUAAAATT against Nup93,-1.58
24,GGAGACAUUCACUGUCUUCTT against Ephb4,-0.322
25,GGUUCUUAACCUCAGCAGUTT against Omg,-0.541
26,GUGGAUACGUGGGAAAGUCTT against Nmnat1,0.0316
27,GGCAAGGAUGAUGUCUUCGTT against Upk1a,-1.33

row,Sequence,z-score
1,GCUCUAGGGUCGUAAUGUUTT against Ralb,-2.33 (active)
2,GGGUGGGAGACGAAGAUAATT against Usp17lf,-0.12
3,GGCACAAGAAAUUUGAUGATT against Gpc6,-1.91
4,GGUGAUUUCGGGUAACGAGTT against Ddr1,-2.17 (active)
5,GGAAAAGUAUCCAUGUCACTT against Impa1,-1.75
6,GGAAGGGACUGAUCGGUACTT against Igsf8,1.61
7,GGAGCGAGGAAUCAAUGUUTT against Prss8,2.86 (active)
8,GUUGUGCAAUCAACAAGGUTT against Fam98c,2.05 (active)
9,CGAGCCAUACCUUCAACUGTT against Ncoa2,-0.815
10,CCUCUAGAUAGUGUUAGAGTT against Smarcd1,-2.19 (active)
11,CGUACCAGAUGAGCUAAGUTT against Zfp513,2.56 (active)
12,GCUUAUAGAAAACCAGUAATT against Foxd1,0.317
13,GCAACACGUACGAGCUCAATT against Pou2af1,-0.926
14,GGUAUAGUUAAAGUGAGAGTT against Sp8,-0.883
15,GGACCUAAAGUUUCUCUCATT against Ccnc,-0.2
16,GGAACCUGAAAAUGUAUGUTT against Cxcl10,0.988
17,CGAGCUUUCUUCGUACACCTT against Dvl2,-1.74
18,GCCUAAAAAAUCUCUGUGATT against Zswim3,-2.77 (active)
19,CCCAUACAAAGCACUUACATT against Otub1,0.589
20,GCGGCUUUACAAGGAUGACTT against Elob,2 (active)
21,GCCUCAAUUGUUUACUUAUTT against Edn2,0.404
22,GCUGAAAGGAAUGUGCUCATT against Hspa8,-1.57
23,AACCAGUCCUUGAAAAGAGTT against Olfr128,-1.01
24,GCCACAUCCUAUGUGAUGATT against Olfr1349,-0.647
25,GGUUAUGGUUUUGUUGACUTT against Rbms1,-0.606
26,GGAACAAAGAGGUGAUGUUTT against Olfr109,-0.949
